Results on 40 compounds are retold here after PubChem BioAssay.

For orientation: inhibition means the share of the control response that was lost under treatment.

Unmarked numbers belong to inactive results. No rule for the calls is given here.

The target in this assay is Pantothenate synthetase (Mycobacterium tuberculosis (strain ATCC 25618 / H37Rv)) (UniProt P9WIL5). Nature of the assay: Recombinant Mtb pantothenate synthetase (PanC) inhibitors, coupled enzyme, confirmatory (AID 375).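 Also: 0% = full reaction with vehicle and 100% = no enzyme background.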 The conditions noted are these: coupled enzyme assay; at 10 µM, stronger effect = higher value.
Pantothenate synthetase (Mycobacterium tuberculosis (strain ATCC 25618 / H37Rv)), sequence (P9WIL5 whole entry, looked up): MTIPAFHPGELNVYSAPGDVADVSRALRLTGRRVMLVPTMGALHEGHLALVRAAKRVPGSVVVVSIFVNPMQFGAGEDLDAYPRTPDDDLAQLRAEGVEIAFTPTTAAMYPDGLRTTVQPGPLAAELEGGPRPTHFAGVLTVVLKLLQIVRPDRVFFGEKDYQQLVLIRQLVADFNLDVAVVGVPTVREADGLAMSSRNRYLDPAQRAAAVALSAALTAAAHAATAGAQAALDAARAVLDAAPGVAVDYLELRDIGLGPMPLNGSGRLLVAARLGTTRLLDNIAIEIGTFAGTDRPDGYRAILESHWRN
Turning to `CC1CCN(c2nc3c(c(=O)[nH]c(=O)n3C)n2CCSc2ncccn2)CC1`, the inhibition was 0%.

In the case of `Cc1ccc(C)c(S(=O)(=O)n2cnc3ccccc32)c1`, the inhibition is 0%. The result for `C=CCn1c(COc2ccccc2F)nnc1SCC(=O)N1CC(=O)Nc2ccccc21` reads 1%. Then `Cc1ccc2cc(CN(CC(C)C)C(=O)C3CCCO3)c(=O)[nH]c2c1` (stereo not given), with 0%; and `COc1ccc(N=C2C(=O)Nc3ccccc32)cc1`, with 0%; and `O=S(=O)(NCCc1csc(-c2ccccc2)n1)c1ccc2c(c1)OCCO2`, with 4%. The result for `CC[C@]1(O)CC2CN(CCc3c([nH]c4ccccc34)[C@@](C(=O)OC)(c3cc4c(cc3OC)N(C=O)[C@H]3[C@@](O)(C(=O)OC)[C@H](OC(C)=O)[C@]5(CC)C=CCN6CC[C@]43[C@@H]65)C2)C1` (stereo not given in full) reads 1%; that for `COc1ccc(N2CCN(C(=O)C(C)(C)Oc3ccc(Cl)cc3)CC2)cc1`, 0%; that for `CC(C(=O)N1c2ccc(F)cc2CCC1C)N1C(=O)c2ccccc2C1=O` (stereo not given), 5%. Turning to `COC(=O)c1cccc(NC(=O)CSc2nnc(COc3ccccc3)n2C)c1`, the inhibition was 0%. The result for `O=C(NCC(=O)N(c1ccc2c(c1)OCCO2)C(C(=O)NC1CCCC1)c1ccco1)c1ccco1` (stereo not given) reads 6%; that for `CCOC(=O)N1CCN(C(=O)CSc2nnc(-c3cc(OC)cc(OC)c3)o2)CC1`, 0%. On to `COc1ccc(CC(NC(C)=O)C(=O)NC2CCN(C(=O)Nc3ccc(C#N)cc3)CC2)cc1OC` (stereo not given), for which the inhibition is 10%. The result for `COc1ccc(NC(C)=O)cc1NC(=O)CN1CCN(c2ccccn2)CC1` reads 0%; that for `COC(=O)C(C)Sc1nc2c(c(=O)n(C)c(=O)n2C)n1Cc1cccc(C)c1` (stereo not given), 2%; that for `CCNc1oc(COc2cccc(C)c2)nc1C#N`, 5%.

Turning to `C[C@H](CS)C(=O)N1CCC[C@H]1C(=O)O`, the inhibition was 2%.

Regarding `O=C(c1ccc2nc(N3CCCCC3)sc2c1)N1CCN(c2ccccn2)CC1`, the inhibition is 0%. The result for `Cc1nnc(SCC(=O)NCc2ccc3c(c2)OCO3)s1` reads 5%; that for `COc1cccc(-c2cc(C(=O)Nc3cc(OC)c(OC)c(OC)c3)no2)c1`, 0%.

With `Cc1sc2c(c1C)CN(C1CC(C)(C)NC(C)(C)C1)CN2C(=O)c1ccco1`, the inhibition is 7%.

`CCOC(=O)c1c(N)nn(C(=O)C(C)C)c1-c1ccccc1`: the inhibition was 0%. Then `Cc1nc(-c2cccc(N)c2)cs1`, with 0%. Take `CCCOc1ccc(C2C(C(=O)OC)=CN(CCOC)C=C2C(=O)OC)cc1`: the inhibition was 1%. Then `CCOC(=O)c1sc(NC(=O)c2noc3c2CCCC3)c(C(=O)OCC)c1C`, with 0%; and `N#C/C(C(=O)NCc1ccco1)=C1/SC(Cc2ccc(F)cc2)C(=O)N1c1ccccc1` (stereo not given), with 0%. For `COC(=O)c1ccccc1NC(=O)C1CC(=O)N(c2ccccc2)C1` (stereo not given), the inhibition is 4%. The result for `Cc1ccc(S(=O)(=O)N2CCC(C(=O)N[C@@H](Cc3ccccc3)C(=O)O)CC2)cc1` reads 0%; that for `COCCn1nnnc1C(c1cc2cc(C)cc(C)c2[nH]c1=O)N1CCN(c2ccccc2F)CC1` (stereo not given), 2%; that for `CCOc1ccc(C(=O)Nc2cc(C)on2)cc1OCC`, 6%. The result for `Cc1cc(=O)oc2cc(OCC(=O)OCC(=O)N3CCc4ccccc43)ccc12` reads 3%; that for `Cc1cc(Nc2ccccc2)n(CCC#N)n1`, 14%; that for `Cc1ccc(S(=O)(=O)Cn2nnnc2CN(Cc2ccco2)Cc2cccs2)cc1`, 0%. The result for `Cn1cnnc1SCC(=O)NCc1cccc(C(F)(F)F)c1` reads 0%. For the compound `O=C(NCCN1CCOCC1)NC1(C(F)(F)F)Oc2ccc(Cl)cc2O1` (stereo not given), the inhibition was 0%.

With `CC(C)(S)[C@@H](N)C(=O)O`, the inhibition was 4%. Take `CCOC(=O)c1[nH]c2ccc(Br)cc2c1NC(=O)CCN1CCC(C(=O)OCC)CC1`: the inhibition was 0%. Then `COc1ccc(CCN2C(=O)CCC2(C)C(=O)NCc2cccnc2)cc1OC` (stereo not given), with 0%; and `O=C(c1cc2n(n1)C(C(F)(F)F)CC(c1ccc(Cl)cc1)N2)N1CCCC1` (stereo not given), with 5%. The result for `CCC(=O)N1CCc2cc(S(=O)(=O)CCC(=O)Nc3ccc(C)c(F)c3)ccc21` reads 0%.
